What all share (set-up): scale not given: direction of the effect not stated beside the values
Assay [1] concerns the target Protein translocase subunit SecA (Escherichia coli (strain K12)) (UniProt P10408). The assay is described as follows: Assay to Identify E. coli SecA ATPase Inhibitors. The format is functional. The settings on record: 30 µM.
Assay [2] concerns the target T1, Ubiquitin-activating enzyme e1, putative (Leishmania donovani (strain BPK282A1)) (UniProt E9BSI1).
T1 sequence (whole entry): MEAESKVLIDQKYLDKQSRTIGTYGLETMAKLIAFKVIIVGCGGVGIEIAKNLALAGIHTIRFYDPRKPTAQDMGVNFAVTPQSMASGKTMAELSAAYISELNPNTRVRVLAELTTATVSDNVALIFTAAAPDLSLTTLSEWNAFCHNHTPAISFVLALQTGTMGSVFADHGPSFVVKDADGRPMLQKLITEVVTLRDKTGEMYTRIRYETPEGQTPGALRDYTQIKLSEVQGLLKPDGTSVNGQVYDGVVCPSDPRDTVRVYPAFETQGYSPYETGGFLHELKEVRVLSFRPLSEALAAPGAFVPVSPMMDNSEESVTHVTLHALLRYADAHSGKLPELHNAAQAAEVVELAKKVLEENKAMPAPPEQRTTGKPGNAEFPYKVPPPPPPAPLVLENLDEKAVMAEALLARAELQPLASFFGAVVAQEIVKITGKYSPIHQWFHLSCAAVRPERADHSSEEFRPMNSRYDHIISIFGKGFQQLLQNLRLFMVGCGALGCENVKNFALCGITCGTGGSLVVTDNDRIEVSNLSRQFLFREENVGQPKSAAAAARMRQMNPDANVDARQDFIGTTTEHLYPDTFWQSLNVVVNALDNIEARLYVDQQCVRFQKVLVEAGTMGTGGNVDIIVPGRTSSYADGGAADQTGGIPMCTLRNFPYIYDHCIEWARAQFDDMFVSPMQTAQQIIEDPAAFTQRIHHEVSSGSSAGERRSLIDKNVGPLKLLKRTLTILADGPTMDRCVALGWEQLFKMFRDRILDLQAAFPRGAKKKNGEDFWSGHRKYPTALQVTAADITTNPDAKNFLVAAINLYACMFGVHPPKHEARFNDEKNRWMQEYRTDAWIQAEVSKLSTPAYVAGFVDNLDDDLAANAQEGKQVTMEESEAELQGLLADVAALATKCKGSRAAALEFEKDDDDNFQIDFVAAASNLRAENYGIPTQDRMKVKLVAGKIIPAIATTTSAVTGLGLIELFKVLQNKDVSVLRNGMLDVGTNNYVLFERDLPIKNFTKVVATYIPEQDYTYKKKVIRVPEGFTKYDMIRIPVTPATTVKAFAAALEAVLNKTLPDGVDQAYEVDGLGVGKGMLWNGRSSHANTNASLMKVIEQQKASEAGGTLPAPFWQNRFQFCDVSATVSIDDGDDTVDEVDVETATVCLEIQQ
Nature of the assay: Leishmania donovani Ubiquitin Activating Enzyme (LdE1). It is filed as functional. Conditions: 30 µM.

In assay [3] the target is AMP-activated protein kinase, AMPK (Homo sapiens) (UniProt P54646+O43741+P54619+Q9UGJ0+Q9Y478+Q13131+Q9UGI9). The assay is described as follows: AMP-dependent Kinase enzyme assay. An in vitro enzyme assay that detects ADP turnover that is directly proportional to AMPK activity. This uses naive AMPK that is activated during the assay with MK-8722. The format is functional. Conditions: 30 µM.

Assay [4] addresses Sialic acid-binding Ig-like lectin 9 (Homo sapiens) (UniProt Q9Y336). The assay is described as follows: Hs-Siglec9 ALPHAscreen SOP 20170721. The settings on record: 10 µM.
Assay [5] deals with Trypanosoma cruzi. Nature of the assay: Trypanosoma cruzi phosphomannomutase and mannose-1-phosphate guanylyltransferase assay. It is filed as functional. Conditions: 10 µM.
In assay [6] the target is T2, Arginase-2, mitochondrial (Homo sapiens) (UniProt P78540).
T2 sequence (whole entry): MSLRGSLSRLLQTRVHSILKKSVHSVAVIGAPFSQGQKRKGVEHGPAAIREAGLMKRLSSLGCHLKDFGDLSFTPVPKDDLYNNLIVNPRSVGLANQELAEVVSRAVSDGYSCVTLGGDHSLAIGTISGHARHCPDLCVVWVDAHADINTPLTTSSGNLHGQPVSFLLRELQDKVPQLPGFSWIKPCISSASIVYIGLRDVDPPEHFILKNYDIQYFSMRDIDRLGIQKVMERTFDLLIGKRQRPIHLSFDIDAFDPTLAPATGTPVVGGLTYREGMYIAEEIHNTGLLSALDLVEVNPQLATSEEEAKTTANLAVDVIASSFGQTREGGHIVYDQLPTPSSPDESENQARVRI
Nature of the assay: in vitro enzyme assay to detect the production of urea directly proportional to the activity of Arginase II. Further: in the data most compounds retested in dose-response had high values. The format is functional. The settings on record: 33.3 µM.

Assay [7] concerns the target T3, Proteasome subunit beta (Trypanosoma cruzi) (UniProt O96673).
T3 sequence (whole entry): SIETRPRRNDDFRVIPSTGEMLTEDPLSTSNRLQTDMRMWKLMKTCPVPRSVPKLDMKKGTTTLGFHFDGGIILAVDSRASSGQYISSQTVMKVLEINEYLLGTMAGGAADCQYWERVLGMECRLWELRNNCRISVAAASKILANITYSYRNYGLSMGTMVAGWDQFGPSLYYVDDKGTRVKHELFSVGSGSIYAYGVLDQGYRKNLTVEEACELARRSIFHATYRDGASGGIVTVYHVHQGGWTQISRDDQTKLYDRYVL
The assay is described as follows: Trypanosoma cruzi proteasome chymotrypsin-like activity (TcProtChymo) assay. Further: in the data most compounds retested in dose-response had high values. It is filed as functional. The settings on record: 9.37 µM.

For assay [8], the species on record is Homo sapiens. Nature of the assay: To identify inhibition of the IFN signalling (Jak-Stat) pathway via expression of an eGFP reporter gene under the control of an IFN-stimulated response element (ISRE) containing MxA promoter. It is filed as functional. Conditions: 30 µM. In general terms: Reporter assays use an easily measured gene product as a stand-in for the process of interest.

Assay [9] has as its target T4, Tyrosyl-tRNA synthetase, putative (Trypanosoma cruzi (strain CL Brener)) (UniProt Q4DSP6).
T4 sequence (whole entry): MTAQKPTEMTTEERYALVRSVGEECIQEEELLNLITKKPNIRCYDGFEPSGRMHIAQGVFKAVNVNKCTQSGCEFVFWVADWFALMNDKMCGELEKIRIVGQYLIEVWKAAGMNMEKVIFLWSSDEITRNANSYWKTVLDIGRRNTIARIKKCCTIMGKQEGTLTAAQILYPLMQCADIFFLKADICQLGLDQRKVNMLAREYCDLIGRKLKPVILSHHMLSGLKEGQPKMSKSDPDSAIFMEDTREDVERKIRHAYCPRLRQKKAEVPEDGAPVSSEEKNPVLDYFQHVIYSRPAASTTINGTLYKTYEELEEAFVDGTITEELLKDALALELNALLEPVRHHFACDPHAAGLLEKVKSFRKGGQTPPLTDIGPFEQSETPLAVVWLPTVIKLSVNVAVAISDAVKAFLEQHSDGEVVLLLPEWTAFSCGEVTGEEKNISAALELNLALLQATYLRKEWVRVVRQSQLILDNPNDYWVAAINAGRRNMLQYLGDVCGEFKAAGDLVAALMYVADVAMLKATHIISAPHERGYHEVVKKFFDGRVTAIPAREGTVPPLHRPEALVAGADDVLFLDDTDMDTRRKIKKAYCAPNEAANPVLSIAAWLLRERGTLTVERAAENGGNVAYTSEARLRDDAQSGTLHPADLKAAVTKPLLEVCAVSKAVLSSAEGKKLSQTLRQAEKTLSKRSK
The assay is described as follows: Trypanosoma cruzi tyrosyl tRNA synthetase (TcYRS) _High Tyrosine SOP. Further: in the data most compounds retested in dose-response had high values. The format is functional. The settings on record: 30 µM.

The target in assay [10] is T4, Tyrosyl-tRNA synthetase, putative (Trypanosoma cruzi (strain CL Brener)). Nature of the assay: Trypanosoma cruzi tyrosyl tRNA synthetase (TcYRS) SOP. The settings on record: 30 µM. The format is functional.
In assay [11] the target is Chromo domain-containing protein 1 (Saccharomyces cerevisiae (strain ATCC 204508 / S288c) (Baker's yeast)) (UniProt P32657). The assay is described as follows: ScCHD-1 Enzyme Inhibition Assay. Further: in the data most compounds retested in dose-response had high values. The format is functional. Conditions: 30 µM.
Sequence of Chromo domain-containing protein 1 (Saccharomyces cerevisiae (strain ATCC 204508 / S288c) (Baker's yeast)) (P32657 whole entry, the tested form may be a part): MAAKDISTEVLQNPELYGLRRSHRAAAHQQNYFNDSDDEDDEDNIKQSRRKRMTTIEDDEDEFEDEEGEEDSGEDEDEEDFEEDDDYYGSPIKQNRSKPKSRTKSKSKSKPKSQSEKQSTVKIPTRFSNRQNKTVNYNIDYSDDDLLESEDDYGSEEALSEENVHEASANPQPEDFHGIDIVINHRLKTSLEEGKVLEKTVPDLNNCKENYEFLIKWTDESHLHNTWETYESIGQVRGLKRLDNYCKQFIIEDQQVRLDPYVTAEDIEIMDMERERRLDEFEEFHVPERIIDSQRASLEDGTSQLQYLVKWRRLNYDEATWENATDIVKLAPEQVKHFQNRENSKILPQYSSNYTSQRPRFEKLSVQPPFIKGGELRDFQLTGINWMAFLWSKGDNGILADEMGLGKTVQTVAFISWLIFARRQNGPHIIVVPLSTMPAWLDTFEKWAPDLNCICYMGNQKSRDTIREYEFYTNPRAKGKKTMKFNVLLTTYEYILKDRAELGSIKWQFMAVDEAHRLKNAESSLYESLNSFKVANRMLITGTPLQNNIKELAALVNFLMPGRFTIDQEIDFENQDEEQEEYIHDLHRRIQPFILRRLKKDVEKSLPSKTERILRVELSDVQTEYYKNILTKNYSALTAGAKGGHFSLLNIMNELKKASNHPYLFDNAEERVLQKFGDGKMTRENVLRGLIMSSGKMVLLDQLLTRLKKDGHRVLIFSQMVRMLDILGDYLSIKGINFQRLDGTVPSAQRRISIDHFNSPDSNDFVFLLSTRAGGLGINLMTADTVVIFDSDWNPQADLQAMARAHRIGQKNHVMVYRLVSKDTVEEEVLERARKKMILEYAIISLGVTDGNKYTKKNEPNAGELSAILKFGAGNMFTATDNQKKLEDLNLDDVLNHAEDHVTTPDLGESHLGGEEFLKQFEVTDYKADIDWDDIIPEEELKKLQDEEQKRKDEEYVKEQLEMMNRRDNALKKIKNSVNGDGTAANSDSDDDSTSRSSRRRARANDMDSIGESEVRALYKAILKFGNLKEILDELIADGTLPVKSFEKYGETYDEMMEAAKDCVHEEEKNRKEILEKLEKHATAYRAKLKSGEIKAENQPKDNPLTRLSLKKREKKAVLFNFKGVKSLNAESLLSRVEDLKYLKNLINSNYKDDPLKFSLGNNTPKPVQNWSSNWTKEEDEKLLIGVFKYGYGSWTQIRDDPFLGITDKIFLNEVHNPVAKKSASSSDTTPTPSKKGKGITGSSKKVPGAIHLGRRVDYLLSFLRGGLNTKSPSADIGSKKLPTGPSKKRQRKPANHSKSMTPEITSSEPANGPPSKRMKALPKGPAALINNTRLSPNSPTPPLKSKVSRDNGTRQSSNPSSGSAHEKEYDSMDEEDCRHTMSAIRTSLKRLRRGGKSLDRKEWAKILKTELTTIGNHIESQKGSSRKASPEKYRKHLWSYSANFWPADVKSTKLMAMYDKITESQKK

For some of these results: Potency and affinity values are given separately.

Sequence of Protein translocase subunit SecA (Escherichia coli (strain K12)) (P10408 whole entry): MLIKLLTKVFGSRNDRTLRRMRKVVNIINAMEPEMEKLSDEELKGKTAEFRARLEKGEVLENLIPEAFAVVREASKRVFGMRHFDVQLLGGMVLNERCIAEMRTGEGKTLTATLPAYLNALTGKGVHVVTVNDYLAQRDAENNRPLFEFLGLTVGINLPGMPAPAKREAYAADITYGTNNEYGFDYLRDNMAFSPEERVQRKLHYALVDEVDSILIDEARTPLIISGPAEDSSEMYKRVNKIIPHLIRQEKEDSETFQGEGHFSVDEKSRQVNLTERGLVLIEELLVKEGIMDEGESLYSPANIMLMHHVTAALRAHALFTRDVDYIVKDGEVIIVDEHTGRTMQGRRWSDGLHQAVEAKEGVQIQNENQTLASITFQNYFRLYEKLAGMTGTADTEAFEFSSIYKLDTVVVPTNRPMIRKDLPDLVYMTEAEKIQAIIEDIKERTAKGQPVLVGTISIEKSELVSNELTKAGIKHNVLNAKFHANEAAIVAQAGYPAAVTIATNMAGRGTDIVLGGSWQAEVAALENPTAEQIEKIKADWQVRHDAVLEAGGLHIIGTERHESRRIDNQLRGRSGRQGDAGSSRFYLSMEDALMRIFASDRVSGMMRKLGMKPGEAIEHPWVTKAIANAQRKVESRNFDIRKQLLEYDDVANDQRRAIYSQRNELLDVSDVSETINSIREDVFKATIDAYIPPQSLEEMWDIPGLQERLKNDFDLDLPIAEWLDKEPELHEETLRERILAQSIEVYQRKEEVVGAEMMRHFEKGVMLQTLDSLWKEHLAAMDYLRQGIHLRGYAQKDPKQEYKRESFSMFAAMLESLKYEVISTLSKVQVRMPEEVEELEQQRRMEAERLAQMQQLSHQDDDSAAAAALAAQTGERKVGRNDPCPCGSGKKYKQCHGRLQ
Sequence of Sialic acid-binding Ig-like lectin 9 (Homo sapiens) (Q9Y336 whole entry): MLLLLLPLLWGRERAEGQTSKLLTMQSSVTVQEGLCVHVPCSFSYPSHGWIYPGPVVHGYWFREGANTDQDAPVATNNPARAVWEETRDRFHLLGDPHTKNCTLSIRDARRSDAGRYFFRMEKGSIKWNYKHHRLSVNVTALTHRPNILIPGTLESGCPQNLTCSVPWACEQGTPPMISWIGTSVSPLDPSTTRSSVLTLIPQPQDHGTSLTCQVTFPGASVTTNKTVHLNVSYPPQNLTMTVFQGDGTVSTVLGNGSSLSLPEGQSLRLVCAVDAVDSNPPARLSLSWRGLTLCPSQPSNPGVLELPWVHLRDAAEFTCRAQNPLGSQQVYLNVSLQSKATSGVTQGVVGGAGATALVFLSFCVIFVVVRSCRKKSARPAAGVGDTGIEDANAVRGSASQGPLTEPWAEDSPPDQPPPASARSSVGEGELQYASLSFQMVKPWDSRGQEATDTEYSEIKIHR

Regarding `CCOc1ccc(Cl)cc1CNCCCn1ccnc1`, the Percent Effect in assay [1] is -0.524%; in assay [2] it was 6.67%; in assay [3], 7.15%; in assay [4], -7.03%; in assay [5] it was -5.5%; in assay [6], -9.68%. For the same molecule, the Percent Effect is 19% in [7]; 11% in assay [8]; -2.12% in assay [9]; 5.13% in assay [10]; -11.2% in assay [11].

As for `Cc1nn(C)c(Cl)c1C1CCCN1C(=O)c1ccc2nncn2c1` (stereo unspecified), the Percent Effect in [1] was -3.02%; in assay [2], 0%; in assay [3], 2.19%; in assay [4], -4.7%; in assay [5], -4.25%; in assay [6] it was 0%. The Percent Effect in [7] is 3.6%; in assay [8], -2.92%; in assay [9] it was -4.43%; in assay [10] it was -6.17%; in [11], -0.833%.

As to `COc1cccc(OCCNCc2c(C)nn(C)c2N(C)C)c1`, the Percent Effect in assay [1] is -5.35%; in assay [2] it was 5.26%; in assay [3], -9.94%; in assay [4], 10.1%; in assay [5] it was 1.5%; in assay [6], 1.92%. Moreover, the Percent Effect in assay [7] was 7.69%; in assay [8], -12%; in assay [9] it was 4.41%; in [10], 19.5%; in assay [11], -8.18%.

On to `Cn1ccnc1CN1CCCCC1Cn1cccn1` (stereo unspecified), for which the Percent Effect was -4.99% in assay [1]; 3.8% in assay [2]; 0.666% in assay [3]; 3.72% in [4]; 0.718% in assay [5]; 0.215% in assay [6]. Besides, the Percent Effect in [7] is -1.03%; in [8], 4.51%; in [9] it was 6.25%; in assay [10], 10.1%; in assay [11], -20.8%.

Regarding `CCC1CN(c2nnc(C)c(C)c2C#N)CCO1` (stereo unspecified), the Percent Effect was -3.31% in assay [1]; 2.63% in assay [2]; -17.9% in [3]; -4.88% in [4]; 6.96% in assay [5]; 1.15% in assay [6]. Besides, the Percent Effect in assay [7] is 20.7%; in assay [8], 9.86%; in [9] it was 0.49%; in assay [10] it was 21.9%; in assay [11], -13.8%.

For `Cc1cnn(CC2CCCN2C(=O)c2cn(-c3ccccc3)nc2C)c1` (stereo unspecified), the Percent Effect in assay [1] was -2.73%; in [2], 2.7%; in assay [3] it was -10.7%; in assay [4] it was 13.6%; in [5], 1.6%; in assay [6], -3.61%. Further, the Percent Effect in assay [7] was -4.32%; in [8], -0.766%; in assay [9], 7.39%; in assay [10], 11.1%; in [11], -6.26%.

As to `NC(=O)CN1CCCN(C(=O)c2ccn(-c3cccc(F)c3)n2)CC1`, the Percent Effect in [1] is -1.81%; in [2], 6.94%; in assay [3], -1.98%; in [4], -6%; in assay [5] it was -3.01%; in assay [6] it was 2.21%. The Percent Effect in assay [7] was 10.3%; in [8] it was -17.8%; in [9], -1.05%; in [10] it was 5.13%; in [11], -0.989%.

For the molecule `CCc1ccc(S(=O)(=O)Nc2cc(OC)c(OC)cc2C(=O)O)s1`, the Percent Effect in assay [1] was -4.39%; in [2], 13.2%; in [3] it was 5.52%; in [4], -13.6%; in assay [5], -8.12%; in assay [6], 2.16%. Also, the Percent Effect was 8.54% in assay [7]; 8.65% in assay [8]; -7.39% in assay [9]; -1.24% in assay [10]; -5.49% in assay [11].

In the case of `Cc1nc(C2CCCN(C(=O)c3cnn(C(C)(C)C)c3)C2)no1` (stereo unspecified), the Percent Effect in [1] is -11.7%; in assay [2] it was 16.5%; in assay [3] it was -6.15%; in assay [4] it was -0.567%; in assay [5], 4.82%; in assay [6] it was -1.07%. Besides, the Percent Effect in assay [7] was 2.74%; in [8], -0.962%; in assay [9] it was 4.17%; in [10] it was 12.7%; in assay [11] it was -34.2%.

With `CCn1c(CN2CCC(O)(C(=O)OC)CC2)nc2c(F)cccc21`, the Percent Effect in [1] is -3.73%; in [2], -44.7%; in [3], -3.77%; in assay [4], 0.565%; in assay [5] it was 8.27%; in assay [6], -3.06%. Moreover, the Percent Effect was 7.85% in assay [7]; 11.3% in assay [8]; 5.39% in assay [9]; 9.76% in [10]; -12.4% in assay [11].

Consider `COc1cccn(CC(=O)N(C)Cc2ccoc2)c1=O`, for which the Percent Effect in [1] is -7%; in assay [2], -5.48%; in [3], -5.18%; in [4] it was 30.6%; in assay [5], 1.59%; in [6] it was 0.399%. In addition, the Percent Effect in assay [7] was 2.48%; in assay [8], -11%; in [9], 2.08%; in assay [10], 3.7%; in assay [11] it was 1.52%.

For the origin of these results see ChEMBL document CHEMBL3988442, “University of Dundee, Small-Polar-MMV Screening Library” (2021).
